# Where “and” joins values, the source holds several entries; their conditions need not be identical. Equal values may be shown once. Calls of active or inactive are those of the source. The rule behind the calls is not given here.
# Target: Lethal factor (Bacillus anthracis) (UniProt P15917)
# Assay: Bacillus anthracis lethal factor inhibition, microsphere flow cytometry protease assay, validation at 10 µM (AID 588461)
# Conditions: multiplex microsphere protease cleavage assay, active compounds read high
row,Compound,inhibition
1,C[C@H](NC(=O)C1(c2ccccc2)CCN(C(=O)[C@H]2CSCN2C(=O)OC(C)(C)C)CC1)C(=O)O,-10.5% (inactive)
2,CC(=O)c1c(C)c(C)c2n1CCn1c(C)ccc1-2,0.9% (inactive)
3,CCOC(=O)C1=C(C)NC(C)=C(C(=O)OC)C1c1cccc([N+](=O)[O-])c1 (stereo not given),-10% (inactive)
4,C[C@]12CC[C@@H]3c4ccc(O)cc4C(=O)C[C@H]3[C@@H]1CC[C@@H]2O,-6.8% (inactive)
5,OCCC1CN(Cc2ccccc2-c2ccco2)CCN1C1CCCC1 (stereo not given),5.3% (inactive)
6,COc1cc(C)nc(-n2nc(C)cc2OC)n1,-4.9% (inactive)
7,CCCN1C[C@H](CSC)C[C@@H]2c3cccc4[nH]cc(c34)C[C@H]21,-33.7% (inactive)
8,CC(=O)OCC(=O)[C@H]1CC[C@H]2[C@@H]3CC=C4C[C@@H](O)CC[C@]4(C)[C@H]3CC[C@]12C,-7.4% (inactive)
9,CC(=O)Nc1ccc(OS(=O)(=O)c2c(C)cc(C)cc2C)cc1,-0.9% (inactive)
10,O=c1[nH]c(Cc2ccccc2)nc2c1oc1ccccc12,8.7% (inactive)
11,COc1ccc(O)c(C2=Nc3ccccc3N=C(c3ccccc3)C2)c1,4.2% (inactive)
12,Cc1nc(-c2coc3c(CN(C)C)c(O)ccc3c2=O)cs1,10.3% (inactive)
13,Cc1ccc(C(=O)O)cc1NC(=O)c1cccs1,2% (inactive)
14,CC[C@]1(O)C[C@@H]2CN(CCc3c([nH]c4ccccc34)[C@@](C(=O)OC)(c3cc4c(cc3OC)N(C)[C@H]3[C@@](O)(C(=O)OC)[C@H](OC(C)=O)[C@]5(CC)C=CCN6CC[C@]43[C@@H]65)C2)C1,-0.3% (inactive)
15,Cn1c(=O)[nH]c(=O)c2c1nc(NCc1ccco1)n2CCCc1ccccc1,0.5% (inactive)
16,CC1=NN(C(=O)c2ccc(Br)cc2)C(O)(c2ccccc2)C1 (stereo not given),4.5% (inactive)
17,CCNC(=O)c1sc2cc(C)ccc2c1Cl,-1.4% (inactive)
18,O=CNC1CCCc2c1[nH]c1ccc(Cl)cc21 (stereo not given),1.6% (inactive)
19,N=c1c[n+](N2CCOCC2)[n-]o1,0.2% (inactive)
20,CN1CCN(C2=Nc3ccccc3Oc3ccc(Cl)cc32)CC1,-3.9% (inactive)

row,Compound,inhibition
1,COc1ccc(C(=O)Nc2cccc3cccnc23)cc1OC,-4.6% (inactive)
2,Nc1ccc(S(=O)(=O)NC(=O)c2ccccc2)cc1,-2.7% (inactive)
3,Cc1ccc(C2=NOC(=O)/C2=C\C=C\c2ccccc2)cc1,0.5% (inactive)
4,CC(C)Oc1cccc(C(=O)N2CCCC2)c1,-5.2% (inactive)
5,CCOc1ccc(C(=O)/C=C/c2cc(OC)c(OC)c(OC)c2)cc1,4.5% (inactive)
6,CCOC(=O)C(NC(C)=O)C(O)c1ccc([N+](=O)[O-])cc1 (stereo not given),-2.3% (inactive)
7,COc1ccc2c(c1)C=CC1(O2)N(CCO)c2ccccc2C1(C)C (stereo not given),-7.3% (inactive)
8,COc1cc(Cc2cnc(N)nc2N)cc(OC)c1OC,-0.1% (inactive) and 0.6% (inactive)
9,C/C(NC(=O)c1cccs1)=C1\C(=O)C[C@@H]2[C@H]1C2(C)C,3.4% (inactive)
10,Cc1cccc(NC(=O)c2cc3ccccc3o2)c1,-2.2% (inactive)
11,CC12COC3(C(=O)Nc4ccc(F)cc4)CC1CCC32C (stereo not given),-1.8% (inactive)
12,C=CCn1c(SCC(=O)NC2CCCCC2)nc2ccccc2c1=O,-3.5% (inactive)
13,COc1ccc(Cc2noc(CN(C)CC3(N4CCOCC4)CCCCC3)n2)cc1OC,-0.4% (inactive)
14,O=C(c1ccc(O)cc1)c1ccc(O)cc1O,-0.6% (inactive)
15,COc1ccc(-c2c(C)c3ccc(OCC(C)=O)cc3oc2=O)cc1,1.2% (inactive)
16,COc1cccc(OCc2cc(C3Nc4ccccc4C(=O)N3Cc3ccco3)ccc2OC)c1 (stereo not given),-2.1% (inactive)
17,Cc1ccccc1NC(=O)C1c2ccccc2Oc2ccccc21,6.3% (inactive)
18,COc1cc2c(cc1NCc1ccc3c(c1)OCO3)oc1ccccc12,-15.7% (inactive)
19,C=CCn1c(N2CCCCCC2)nc2c1c(=O)n(C)c(=O)n2C,-4.7% (inactive)
20,O=C1C(=O)N2C(=C1C(=O)N1CCCCCC1)c1ccccc1CC21CCCC1,-3% (inactive)
